Laboratory results from PubChem BioAssay (NCI).
Where “and” joins values, the source holds several entries; their conditions need not be identical. Identical values can stand only once. The panel holds about 83,000 compounds, 20% with a hit somewhere; the sample as a whole holds those more often.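 Results are percent growth after 48 hours of single-concentration exposure. 100 means growth as in untreated cells, lower positive values show inhibition; negative values down to -100 show cell death.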 Calls of active or inactive are those of the source. The calls were made as follows: active = growth percent below 10; inactive = the rest.

system: HL-60(TB) leukemia; assay: NCI-60 one-dose screen, 48 h (100 = growth as untreated, 0 = no growth, -100 = all killed); settings: 10 µM unless noted

Compound | growth
O=C(N/N=C/c1cccc2ccccc12)C1CC1 | 71.3% (inactive) and 95.7% (inactive)
Cc1nn(-c2nc3ccccc3[nH]2)c2c1C(c1ccc(OCC(N)=O)cc1)CC(=O)N2 (stereo not given) | 113% (inactive)
CCCCN(CCCC)c1ccc(C(=O)O)cc1 | 104% (inactive)
COc1ccc2nc(NC(=O)CN3CCn4c(nnc4C(F)(F)F)C3)sc2c1 | 103% (inactive)
COc1ccc(/C=N\NC(=O)CN2CCN(c3cc4c(cc3F)c(=O)c(C(=O)N/N=C/c3ccc(OC)c(OC)c3)cn4C3CC3)CC2)cc1OC | 1.29% (active)
COC(=O)/C=C/c1cc(O)c2oc(-c3ccc(O)c(O)c3)c(C(=O)OC)c2c1 | 6.46% (active)
Cc1nssc1=S | 106% (inactive)
C=CCn1cc(-c2nc3ccccc3s2)c2cc(-c3ccc4c5c(cccc35)C(=O)N(N)C4=O)ccc21 | 103% (inactive)
CCN(CC)CCOc1ccc(NC(=O)C(C(C)C)N2C(=O)/C(=C/c3ccc(Br)cc3)SC2=S)cc1 (stereo not given) | 27.6% (inactive)
CCNc1ncnc2[nH]ncc12 | 95.7% (inactive)
Cc1cc(C)c2c(-c3nnc(N)s3)cc(=O)oc2c1 | 98% (inactive)
CCN1CCN(c2nc(NCCNc3ccnc4cc(Cl)ccc34)c3ccccc3n2)CC1 | -67.1% (active)
C#CCn1cc(C=C2C(=O)NC(=S)NC2=O)c2cc(Cl)ccc21 | -4.45% (active)
CCOc1ccc(NC2=C(Cl)C(=O)c3ccccc3C2=O)cc1 | 32% (inactive)
Cc1oc2c(C(=O)N/N=C\c3ccc(O)cc3O)c[nH]c2c1C | -9.06% (active)
C#CC[C@@H]1C[C@]2(C)[C@H]3CC=C4[C@H]5CC(C)(C)CC[C@]5(C(=O)NCCCCN)CC[C@@]4(C)[C@]3(C)CC[C@H]2C(C)(C)[C@H]1OC(C)=O | -46.5% (active)
O=C(Nc1ccc(-n2cc(-c3ccncc3)c(-c3ccc(O)c(Cl)c3)n2)cc1)Nc1ccc(Cl)c(C(F)(F)F)c1 | -4.77% (active)
COc1cc(NC(N)=NCCC(C)(C)c2ccc(C(F)(F)F)cc2)ncc1C#N | -34.6% (active)
CCCCOc1ccc(/C=N/Nc2cc(C)nc3ccc(Cl)cc23)cc1 | -30.2% (active)
C#Cc1cccc(Nc2ncnc3cc(OC)c(OCCCCCCC(=O)NO)cc23)c1 | 2.38% (active)

Compound | growth
O=c1ssc(Cl)c1-c1ccccc1 | 48% (inactive)
NC(=Nc1ccc(N)cc1)C(N)=Nc1ccc(N)cc1 | 59.6% (inactive)
OB(O)c1cccc(-c2nc3ccc4[nH]ncc4c3c3c2CCCC3)c1F | 32.1% (inactive)
Cn1cc(-c2cc3c(Nc4ccc(CC(=O)Nc5cc(C(C)(C)C)on5)cc4)ncnc3[nH]2)cn1 | 6.63% (active) and -21.3% (active)
Cc1ccc(NC(=O)NC(=O)CSc2nc3ccccc3nc2C)cc1 | 67.9% (inactive)
Cc1n[nH]c(C)c1N=Nc1cccc2c1C(=O)c1ccccc1C2=O | 96.3% (inactive)
Cc1ccc(C)c(C(O)(c2cc(C)ccc2C)C2(O)CCCCC2)c1 | 96.5% (inactive)
O=C(N/N=C/c1ccc(F)cc1)c1ccccc1Nc1cccc(C(F)(F)F)c1 | 88.1% (inactive)
CCCCn1c(=O)[nH]c(N)c(C(c2ccc(Cl)cc2)c2c(N)[nH]c(=O)n(CCCC)c2=O)c1=O | 13.2% (inactive)
O=[N+]([O-])c1cccc2ccc(N/N=C/c3ccccc3O)nc12 | 40.7% (inactive) and 50.5% (inactive)
C=C1C(=O)O[C@H]2[C@H]1CC/C(COC(=O)c1cccnc1)=C\CC[C@@]1(C)O[C@@H]21 | 2.18% (active)
COc1ccc2c(c1)C1=NN(C(=O)CO)[C@H](c3ccc(OC(F)(F)F)cc3)[C@@H]1CC2 | 104% (inactive)
O=C(/C=C/c1c(Cl)nc2sccn12)c1nccs1 | 81.5% (inactive)
Cc1nc2ncccc2nc1Nc1ccc(S(=O)(=O)Nc2cncs2)cc1 | 109% (inactive)
COc1cccc(CNc2ncnc3c2ncn3C2OC(CO)C(O)C2O)c1O (stereo not given) | -47% (active)
CN(C)C(=S)SC(=S)N(C)C | 103% (inactive) and 93.8% (inactive)
O=CC(O)C(O)C(O)CO (stereo not given) | 130% (inactive) and 91.5% (inactive)
O=c1cc(-c2ccccc2)oc2cc(OCc3cn(Cc4ccc(F)cc4)nn3)cc(O)c12 | 104% [100 µM] (inactive)
CC(C)CCC(=O)[C@@H](C)[C@H]1[C@@H](OC2OCC(O)C(O)C2NS(C)(=O)=O)C[C@H]2[C@@H]3CC=C4C[C@@H](O)CC[C@]4(C)[C@H]3CC[C@]12C (stereo not given in full) | 7.32% (active)
C=C1C(=O)O[C@H]2[C@H]1CC/C(COC(=O)/C=C\C(=O)NCc1ccc(Cn3c(=O)sn(-c4ccc(Cl)cc4)c3=O)cc1)=C\CC[C@@]1(C)O[C@@H]21 | -52.5% (active)
